Only a selection was taken, and hits are over-represented in it overall.
Ba CapD inh = blocks the Bacillus anthracis CapD enzyme; purified CapD enzyme, fluorescence intensity read-out; stronger effect = lower value; z-score (test concentration not listed); 0.23% of 140,000 active; AID 492967; in the data active means z-score mostly below about -2.9, no sharp cut-off; inactive means mostly above about -1.9
* hit, by the source's call.

What do the screens show for `Cc1ccc([N+](=O)[O-])cc1S(=O)(=O)N(Cc1ccco1)CC1CCCO1` (configuration not stated)?
Ba CapD inh: -0.61

Results for O=C(NN1S(=O)(=O)c2ccccc2S1(=O)=O)c1ccc(Br)cc1 ?
Ba CapD inh: 0.285

Results for Cc1ccc(-c2nc3ccccc3c(=O)o2)cc1 ?
Ba CapD inh: 0.445

What do the screens show for `CC(=O)N1C(=O)c2ccccc2C1=O`?
Ba CapD inh: -5.4*

Results for COc1ccc(N2C(SC)=NC(=Nc3cccc(C(F)(F)F)c3)C23CCCCC3)cc1 ?
Ba CapD inh: -0.145

How did CC1=C(C(=O)Nc2ccc(Cl)cc2)C(c2ccncc2)C(C#N)=C(SCC(=O)Nc2ccc(Cl)c(Cl)c2)N1 (configuration not stated) do in these assays?
Ba CapD inh: 1.58

Results for CCN(CC)c1ccc(O)c(/C=N/N2C(=O)/C(=C/c3ccco3)N=C2c2ccccc2)c1 ?
Ba CapD inh: -1.06

What do the screens show for `c1ccc2c(c1)sc1ccccc12`?
Ba CapD inh: -10.1*

What do the screens show for `CCCc1ccc(-c2c3c(c(-c4ccccc4)n2-c2cccc4ccccc24)C(=O)c2ccccc2C3=O)cc1`?
Ba CapD inh: 28.9

Results for Cc1nc(COc2ccccc2Cl)sc1C(=O)/C=C/N(C)C ?
Ba CapD inh: 6.79

What do the screens show for `COc1cc(/C=C2\C(=O)NC(=S)N(c3ccccc3C)C2=O)cc([N+](=O)[O-])c1O`?
Ba CapD inh: -5.96*

What do the screens show for `CCN1C(=O)/C(=C\c2ccc(OC)cc2)C(C(=O)OC)=C1C`?
Ba CapD inh: -4.86*

How did COC(=O)CCN1C(=O)/C(=C\c2ccc(O)c(OC)c2)SC1=S do in these assays?
Ba CapD inh: -0.13

What do the screens show for `COc1cc(CN2CCCC(O)C2)cc(OC)c1OC` (configuration not stated)?
Ba CapD inh: 0.135

How did CC1Cc2ccccc2N1C1=CC(=O)CCC1 (configuration not stated) do in these assays?
Ba CapD inh: -5.75*

Results for O=C(O)C1Nc2c(I)cccc2C2C=CCC12 (configuration not stated) ?
Ba CapD inh: -8.09*

What do the screens show for `CCO/C=C1/SC(=S)N(CCc2ccc(Cl)cc2)C1=O`?
Ba CapD inh: -2.1

Results for CCOc1ccc(/C=C2/C(=O)N(C)C(=S)N2CC(=O)OC)c(OCC)c1 ?
Ba CapD inh: 0.29

What do the screens show for `CCCCn1c(/N=C/c2nc3ccccc3n2C)nc2ccccc21`?
Ba CapD inh: 0.105

Results for O=C(O)CCN1C(=O)/C(=C\c2ccccc2)SC1=S ?
Ba CapD inh: -1.22

What do the screens show for `CN(Cc1ccccc1)S(=O)(=O)c1ccc2c(c1)oc(=O)n2C`?
Ba CapD inh: -0.325

What do the screens show for `O=C(O)CCCC(=O)Nc1ccccc1C(F)(F)F`?
Ba CapD inh: 7.63

What do the screens show for `O=C(CSc1nnc(-c2ccccc2)c(-c2ccccc2)n1)Nc1ccc(F)cc1`?
Ba CapD inh: -0.735

How did N/C(=N/S(=O)(=O)c1ccc(Cl)c(Cl)c1)c1cccnc1 do in these assays?
Ba CapD inh: 0.705

What do the screens show for `COc1cc(/C=C2/C(=O)N(c3ccccc3)N=C2C)ccc1OCC(=O)Nc1ccc(Br)c(Cl)c1`?
Ba CapD inh: -0.095

Results for O=C(NCCSCc1ccco1)Nc1cc(Cl)cc(Cl)c1 ?
Ba CapD inh: 0.21

How did CCCC#CCCOC(=O)NCc1ccc(S(N)(=O)=O)cc1 do in these assays?
Ba CapD inh: -0.03

Results for O=c1c2cccnc2nc(SCc2ccccc2F)n1Cc1ccccc1 ?
Ba CapD inh: 1.01

What do the screens show for `O=C(O)CCN1C(=O)/C(=C/c2ccccc2)SC1=S`?
Ba CapD inh: -0.575

Results for COc1nc(-c2ccccc2)cc(C(F)(F)F)n1 ?
Ba CapD inh: 0.125

How did CC(C)c1nc(N)nc(=O)[nH]1 do in these assays?
Ba CapD inh: -0.08

What do the screens show for `CCOC(=O)c1c(C=O)oc2c(C)cc(OC(=O)c3ccccc3C)c(Br)c12`?
Ba CapD inh: 0.765

Results for Cc1ccccc1CC1SC(=Nc2ccc(Br)cc2)NC1=O (configuration not stated) ?
Ba CapD inh: 0.02

What do the screens show for `CN1C(=O)/C(=C/c2cn(CC(=O)N3CCCC3)c3ccccc23)C(=O)NC1=S`?
Ba CapD inh: -0.425

Results for CC(=O)N(C(C)=O)c1nc(-c2ccccc2)cn1/N=C/c1ccccc1 ?
Ba CapD inh: -7.05*

How did CCOc1ccc(C2Oc3ccc(Cl)cc3C3CC(c4ccc(OC)cc4)=NN32)cc1 (configuration not stated) do in these assays?
Ba CapD inh: -0.965

What do the screens show for `N#C/C(=C\c1cccc(Cl)c1)C(=O)C1CC1`?
Ba CapD inh: 0.495

Results for Cc1cccc2nc(CSc3nc4cc([N+](=O)[O-])ccc4o3)c(Br)n12 ?
Ba CapD inh: -1.5

How did N#CCC(=O)Nc1ccccc1Oc1ccccc1 do in these assays?
Ba CapD inh: 0.165

Results for C=CCC(O)(c1ccc(O)cc1)C(CN1CCCCC1)c1ccccc1 (configuration not stated) ?
Ba CapD inh: -0.93

Results for CCOC(=O)c1c(NC(C)=O)nc(SC)n1Cc1cccs1 ?
Ba CapD inh: -0.14

How did CCOC(=O)/C(C#N)=C/Nc1cc(C)no1 do in these assays?
Ba CapD inh: -4.16*

How did Fc1ccc2c(c1)-c1nc(C3CC3)ncc1CO2 do in these assays?
Ba CapD inh: 74.3

Results for Oc1ccc(Cl)cc1C=Nc1ccc2oc(Cc3ccc(Cl)cc3)nc2c1 ?
Ba CapD inh: -0.34

What do the screens show for `O=C(CSc1c2c(nc3ccccc13)CCCC2)NCCC1=CCCCC1`?
Ba CapD inh: 0.15

What do the screens show for `COc1cccc(C(=O)N/N=C/c2cccc(F)c2)c1`?
Ba CapD inh: -1.09

What do the screens show for `O=C1CCCc2nc(N3CCCCC3)sc21`?
Ba CapD inh: -4.3*

What do the screens show for `CCOC(=O)c1sc(COc2ccc(C3SCCS3)cc2)nc1C`?
Ba CapD inh: 9.87

How did CCc1ccc(N=Cc2c[nH]c3ccccc23)cc1 do in these assays?
Ba CapD inh: -0.06

Results for N#Cc1ccc(Oc2ccc(N3C(=O)CCC3=O)cc2)cc1 ?
Ba CapD inh: -0.055

What do the screens show for `CCOC(=O)c1c(C)oc2ccc(OCC(=O)c3ccc(Br)cc3)cc12`?
Ba CapD inh: -0.13

How did COc1ccc(SCC(=O)O)cc1OC do in these assays?
Ba CapD inh: 0.48

What do the screens show for `O=C(Nc1ccccc1)Nc1ccc2c(c1)nc1n2CCN(Cc2ccccc2)C1`?
Ba CapD inh: 0.6

How did COC(CNC(=O)c1ccc(/C=C2\Sc3ccccc3N(Cc3ccc(F)cc3)C2=O)cc1)OC do in these assays?
Ba CapD inh: -8.54*

Results for Cc1cc(C)c2c(N)c(C(=O)N3CCCc4ccccc43)sc2n1 ?
Ba CapD inh: -1.11

What do the screens show for `CCCCC1(C)OC(=O)C(=Cc2ccc(Br)o2)C(=O)O1` (configuration not stated)?
Ba CapD inh: -4.42*

What do the screens show for `Cc1ccc(/C=C2/SC(=S)N(C(C)C(=O)O)C2=O)o1` (configuration not stated)?
Ba CapD inh: -0.01

How did O=c1c(N2CCC3(CC2)OCCO3)csc2ccccc12 do in these assays?
Ba CapD inh: -1.67

What do the screens show for `O=[N+]([O-])c1ccc(SCCO)c2nonc12`?
Ba CapD inh: -3.98*

How did COC(=O)c1ccn(-c2nc(-c3ccco3)cc(C(F)(F)F)n2)n1 do in these assays?
Ba CapD inh: 74.7

What do the screens show for `COc1ccc(C2CC(=O)Nc3c2cc(Br)c2ccccc32)c(OC)c1OC` (configuration not stated)?
Ba CapD inh: 4.05

Screening results (PubChem BioAssay)
